Results filed as inconclusive are left out. The source holds several records for some structures; these can differ, active in one and inactive in another. Activity calls are given as the source filed them. How the source made its calls: active means hit-call score of the fitted dose curve at least 0.9, where 1 is the maximum; inconclusive means response in the unintended direction; inactive means score below 0.9.
Legend:
[1] = TOX21_p53_BLA_p2_viability: Viability Assessment in the Tox21 HCT-116 p53 Agonism Beta-lactamase Assay, Phase 2 (AID 2283591);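 further: compound exposure lasted 16 h at 37 °C; actives lower the ATP signal meaning cytotoxicity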
How it was run: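 HCT116 p53-bla cells, 4000/well, dosed after 5 h plating (217-fold dilution of DMSO stocks) and incubated 16 h at 37C. Viability taken as cellular ATP by CellTiter-Glo luminescence after 30 min RT; signal loss marks cytotoxicity.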

[2] = target: Cellular tumor antigen p53 (Homo sapiens) (UniProt P04637); experiment: TOX21_p53_BLA_p2_ratio: Tox21 HCT-116 p53 Agonism Beta-lactamase Assay, Ratio, Phase 2 (AID 2283592)
How it was run: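 Cleaved-to-uncleaved substrate ratio (460 vs 530 nm) measured in HCT116 cells with an inducible beta-lactamase reporter linked to p53 activity. Compounds incubated 16 h at 37C before 2 h room-temperature CCF4-AM loading.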

[3] = target: Cellular tumor antigen p53 (Homo sapiens) (UniProt P04637); experiment: TOX21_p53_BLA_p4_ratio: Tox21 HCT-116 p53 Agonism Beta-lactamase Assay, Ratio, Phase 4 (AID 2283601)
How it was run: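 HCT-116 p53 beta-lactamase reporter cells (4000/well) preincubated 5 h, then compound (217-fold dilution of DMSO stock) for 16 h at 37C. CCF4-AM substrate added 2 h at room temperature; 460/530 nm emission ratio fitted upward versus DMSO.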

[4] = TOX21_p53_BLA_p3_viability: Viability Assessment in the Tox21 HCT-116 p53 Agonism Beta-lactamase Assay, Phase 3 (AID 2283593);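 further: cells exposed to compound for 16 h before reading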
How it was run: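 HCT116 cells, 4000/well, dosed 5 h after plating by pin transfer (217-fold dilution from DMSO stock) and incubated 16 h at 37C, 5% CO2. Viability read as ATP luminescence with CellTiter-Glo after 30 min at room temperature.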

[5] = target: Cellular tumor antigen p53 (Homo sapiens) (UniProt P04637); experiment: TOX21_p53_BLA_p3_ratio: Tox21 HCT-116 p53 Agonism Beta-lactamase Assay, Ratio, Phase 3 (AID 2283596)
How it was run: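 Cells were seeded at 4000/well, rested 5 h at 37C, then dosed with DMSO compound solutions (217-fold dilution) for 16 h. CCF4-AM substrate was loaded for 2 h at room temperature, and the 460/530 nm emission ratio was fitted for gain of signal versus DMSO.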

[6] = TOX21_p53_BLA_p4_viability: Viability Assessment in the Tox21 HCT-116 p53 Agonism Beta-lactamase Assay, Phase 4 (AID 2283597);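 further: hits lower the luminescence signal meaning cytotoxicity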
How it was run: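 Viability is taken as cellular ATP: after 16 h compound exposure of HCT116 cells and a 2 h room-temperature CCF4-AM substrate step, CellTiter-Glo reagent is added and luminescence is measured 30 min later.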

[7] = TOX21_p53_BLA_p5_viability: Viability Assessment in the Tox21 HCT-116 p53 Agonism Beta-lactamase Assay, Phase 5 (AID 2283600)
How it was run: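 Viability is taken from cellular ATP content, measured by luciferase luminescence in the same wells after the beta-lactamase ratio read. Cells are seeded at 4000 per well and exposed to DMSO-dissolved compounds, diluted 217-fold, for 16 h.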

[8] = target: Cellular tumor antigen p53 (Homo sapiens) (UniProt P04637); experiment: TOX21_p53_BLA_p5_ratio: Tox21 HCT-116 p53 Agonism Beta-lactamase Assay, Ratio, Phase 5 (AID 2283599)
How it was run: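 HCT-116 p53-bla cells (4000/well) plated 5 h, dosed with compound (217-fold DMSO dilution) for 16 h at 37 C; CCF4-AM substrate 2 h at room temperature. Activity is the 460/530 nm emission ratio (405 nm excitation), fitted in gain-of-signal direction versus DMSO.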

[9] = target: Thyroid hormone receptor alpha (Rattus norvegicus) + Thyroid hormone receptor beta (Rattus norvegicus) (UniProt P18113+P63059); experiment: TOX21_TR_LUC_GH3_Antagonist_Followup: Tox21 GH3 Thyroid Hormone Receptor Antagonism Luciferase Follow-Up Assay (AID 2283942)
How it was run: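 Luminescence read-out (ONE-Glo, 30 min at room temperature) in GH3 reporter cells challenged with 1.0 nM T3 final. Compounds ran at 92 uM to 5nM over 15 concentrations for 24 h; DMSO served as negative control and baseline.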

THRB (gene 7068) [10] = target: THRB (gene 7068) (UniProt P10828); experiment: TOX21_TRB_BLA_Antagonist_Followup_ratio: Tox21 Thyroid Hormone Receptor beta Antagonism Beta-lactamase (BLA) Follow-Up Assay, Ratio (AID 2283958)
How it was run: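 Using charcoal-stripped 2% FBS medium, human TRβ-LBD/GAL4 reporter HEK293T cells received test compounds for 18 h. The endpoint is the cleaved-to-uncleaved substrate ratio (460/530 nm).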

[11] = TOX21_TRB_BLA_Antagonist_Followup_viability: Viability Assessment in the Tox21 Thyroid Hormone Receptor beta Antagonism Beta-lactamase (BLA) Follow-Up Assay (AID 2283961)
How it was run: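 Cytotoxicity is measured in parallel with the antagonist-mode TRβ beta-lactamase screen, using ATP-coupled luciferase luminescence. Engineered HEK293T cells are treated for 18 h with 11-point compound series in triplicate.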

THRB (gene 7068) [12] = target: THRB (gene 7068) (UniProt P10828); experiment: TOX21_TRB_COA_Antagonist_Followup_ratio: Tox21 Thyroid Hormone Receptor beta Antagonism through Coactivator Recruitment Follow-Up Assay, Ratio (AID 2283967)
How it was run: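 GST-TRb LBD 5.0 nM + 0.10% BSA, compound added; fluorescein-SRC-2 peptide 200 nM, Tb-anti-GST Ab 2 nM. TR-FRET, ex 340 / em 520:495 ratio. Norm: DMSO 0%, T3 100%.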

[13] = TOX21_TR_RXR_BLA_Antagonist_Followup_viability: Viability Assessment in the Tox21 Thyroid Hormone Receptor beta Retinoid X Receptor alpha (RXRa) Antagonism Beta-lactamase (BLA) Follow-Up Assay (AID 2283979)
How it was run: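 RXRa-bla HEK293T cells (2,500/well, phenol red-free DMEM, 2% charcoal-stripped FBS) were attached 5 h, then exposed to compounds at 11 concentrations in triplicate for 16 h at 37C. Viability measured by CellTiter-Glo ATP luminescence, bidirectional fitting versus DMSO.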

Measured: AC50

Cellular tumor antigen p53 (Homo sapiens), sequence (P04637 whole entry, looked up): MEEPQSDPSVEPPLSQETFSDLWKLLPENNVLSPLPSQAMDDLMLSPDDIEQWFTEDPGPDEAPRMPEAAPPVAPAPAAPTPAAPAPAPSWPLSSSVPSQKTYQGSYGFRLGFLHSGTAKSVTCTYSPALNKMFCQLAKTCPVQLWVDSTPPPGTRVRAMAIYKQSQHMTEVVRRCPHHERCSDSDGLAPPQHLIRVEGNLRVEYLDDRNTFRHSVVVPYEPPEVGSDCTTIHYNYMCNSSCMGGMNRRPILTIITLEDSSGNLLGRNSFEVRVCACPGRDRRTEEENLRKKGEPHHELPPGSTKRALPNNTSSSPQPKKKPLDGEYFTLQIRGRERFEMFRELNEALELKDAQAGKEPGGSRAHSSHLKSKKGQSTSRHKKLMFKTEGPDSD
THRB (gene 7068), sequence (P10828 whole entry, looked up, the tested form may be a part): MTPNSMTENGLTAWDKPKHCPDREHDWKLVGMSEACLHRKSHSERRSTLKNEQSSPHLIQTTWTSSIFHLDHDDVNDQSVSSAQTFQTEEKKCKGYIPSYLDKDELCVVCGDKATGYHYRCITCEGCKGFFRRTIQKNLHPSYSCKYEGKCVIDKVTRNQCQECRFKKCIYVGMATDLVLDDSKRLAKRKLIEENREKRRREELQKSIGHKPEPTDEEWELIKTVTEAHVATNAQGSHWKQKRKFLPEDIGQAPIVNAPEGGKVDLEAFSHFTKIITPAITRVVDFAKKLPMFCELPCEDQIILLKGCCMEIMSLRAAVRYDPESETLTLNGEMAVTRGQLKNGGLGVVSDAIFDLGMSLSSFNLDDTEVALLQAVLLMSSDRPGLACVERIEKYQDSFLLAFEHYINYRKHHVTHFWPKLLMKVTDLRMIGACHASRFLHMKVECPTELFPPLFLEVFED

NO
inactive: [1] | [2] | [3]

CN1CCN(CC(=O)N2c3ccccc3C(=O)Nc3cccnc32)CC1
inactive: [1] | [4] | [5] | [6]

CCCCOC(=O)CO
inactive: [1] | [2] | [7] | [3]

COc1cc2nc(N3CCN(C(=O)C4COc5ccccc5O4)CC3)nc(N)c2cc1OC (stereo unspecified)
inactive: [1] | [4] | [5] | [6]

NC/C=C/C(=O)O
inactive: [1] | [2] | [7] | [3]

CC(=O)Nc1ccc(N)cc1
inactive: [1] | [2] | [3]

OCCN1CCN(CCCN2c3ccccc3C=Cc3ccccc32)CC1
active: [6] 28.1 µM
inactive: [1] | [4] | [5] | [6] | [8] | [7] | [3]

N=C(N)N
inactive: [1] | [2] | [7] | [3]

ClC(Cl)(Br)Br
inactive: [1] | [2] | [7]

O=C(O)c1ccc(NC2OC[C@@H](O)[C@H](O)[C@H]2O)cc1 (stereo partly specified)
inactive: [1] | [2] | [3]

CCCC(=O)OC[C@@H](OC(=O)CCC)[C@@H](OC(=O)CCC)[C@H](Cn1c2nc(=O)[nH]c(=O)c-2nc2cc(C)c(C)cc21)OC(=O)CCC
inactive: [1] | [4] | [5] | [6]

COc1cc([C@H]2Oc3cc([C@H]4Oc5cc(O)cc(O)c5C(=O)[C@@H]4O)ccc3O[C@@H]2CO)ccc1O
active: [2] 86.2 µM | [3] 87.1 µM
inactive: [1]

CC(C)C(=O)OC(=O)C(C)C
inactive: [1] | [4] | [5] | [6] | [8]

CCCCCCCN
inactive: [1] | [2] | [3]

CCN(CC)CCNC(=O)c1cc(Br)c(N)cc1OC
inactive: [1] | [2] | [7] | [3]

CC(C)N=c1cc2n(-c3ccc(Cl)cc3)c3ccccc3nc-2cc1Nc1ccc(Cl)cc1
inactive: [1] | [4] | [5] | [6] | [8] | [7]

C[N+](C)(C)CCCCCCCCCC[N+](C)(C)C
inactive: [1] | [2] | [7] | [3]

OCCN1C[C@H](O)[C@@H](O)[C@H](O)[C@H]1CO
inactive: [1] | [4] | [5] | [6] | [8] | [7]

CN(C)CCc1c[nH]c2ccc(Cn3cncn3)cc12
inactive: [1] | [2] | [3]

CN1CCN(C(=O)C2CCCCC2)CC1
inactive: [1] | [2] | [7]

O=[N+]([O-])c1ccc(/C=N\O)o1
inactive: [1] | [2] | [8] | [3]

Cc1ccc(S(=O)(=O)NC2CCCCC2)cc1
inactive: [1] | [2] | [7]

C=C(C)C(=O)OCC[N+](C)(C)C
inactive: [1] | [2] | [3]
active: [8] 72.9 µM

O=C(O)c1cc(=O)c2ccccc2o1
inactive: [1] | [2] | [7] | [3]

C(=C/c1ccccc1)/c1ccccc1
inactive: [1] | [2] | [7]

CC(C)CN(C[C@@H](O)[C@H](Cc1ccccc1)NC(=O)O[C@@H]1CCOC1)S(=O)(=O)c1ccc(N)cc1
inactive: [1] | [2] | [7]

C=CCOc1cc(Cl)ccc1C(=O)NCCN(CC)CC
inactive: [1] | [2] | [8] | [3]

CC(N)CCCC(C)(C)O (stereo unspecified)
inactive: [1] | [2] | [7]

CCCCCCCN(CC)CCCC(O)c1ccc(NS(C)(=O)=O)cc1 (stereo unspecified)
inactive: [1] | [4] | [5] | [6]

CC1COc2ccccc2N1 (stereo unspecified)
inactive: [1] | [4] | [5] | [6]

Cn1cc(S(C)=O)c(=O)c2ccc(F)cc21 (stereo unspecified)
inactive: [1] | [2] | [3]

CC(C(=O)O)c1cccc(C(=O)c2ccccc2)c1 (stereo unspecified)
inactive: [1] | [4] | [5] | [6] | [8] | [7] | [3]

CCCCCCCCCCCCC(=O)O
inactive: [1] | [4] | [5] | [6] | [8] | [7]

CC(C)(C)CC(C)(C)c1cc(Cc2cc(C(C)(C)CC(C)(C)C)cc(-n3nc4ccccc4n3)c2O)c(O)c(-n2nc3ccccc3n2)c1
inactive: [1] | [4] | [5] | [6] | [8] | [7]

CC(=O)c1ccc2c(c1)N(CCCN1CCC(CCO)CC1)c1ccccc1S2
inactive: [1] | [4] | [5] | [6] | [8] | [7] | [3]

O=C(O)CONC(=O)c1ccccc1
inactive: [1] | [4] | [5] | [6] | [8] | [7] | [3]

CCCCCOc1ccc(C2SC(=O)NC2=O)cc1OCC (stereo unspecified)
active: THRB (gene 7068) [10] 1.76 µM | THRB (gene 7068) [12] 10.8 µM
inactive: [1] | [4] | [5] | [6] | [8] | [7] | [3] | [9] | [11] | [13]

Cc1ccc(NC(=O)N(C)C)cc1NC(=O)N(C)C
inactive: [1] | [4] | [5] | [6] | [8] | [7]
